Assay outcomes from PubChem BioAssay.
Shown are actives, neighbours in structure and some others; about 3.1% of the full set was active somewhere.
PPC-1+TRAIL kill = compounds killing PPC-1 cancer cells with TRAIL present, primary screen, TRAIL potentiator project, ATPLite luminescence, uHTS. AID 1443, 2008. 0.41% of 220,000 active. PPC-1 cells + TRAIL, ATPLite viability luminescence. cell killing (% activity), % at 4 µM or 5 µM;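 active = cell killing above 50% in the first pass at 4 µM, then a duplicate retest at 5 µM averaging 50% or more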;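 note: plate controls were cells with TRAIL plus DMSO for no effect and medium-only wells lacking cells for full effect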
CF NFkB block = inhibitors of PAF-induced NF-kB signaling, primary screen, cell-based, GFP fluorescence, uHTS | 0.86% of 360,000 active | AID 588850, 2011 | KKLEB NF-kB-GFP reporter, GFP fluorescence overnight | inhibition, % at 5 µM;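 active = at least 50% inhibition at 5 µM, scaled per plate between neutral and stimulator controls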;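 note: PAF is a Pseudomonas aeruginosa culture filtrate used as stimulus; plate controls were PAF-stimulated DMSO wells for no effect and unstimulated DMSO wells for full effect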
Peg3 prom inh = Peg3 promoter-driven luciferase inhibitors, primary screen, cell-based, HeLa, luciferase luminescence | AID 588405, 2011 | inhibition, % at 20 µM | 1.7% of 360,000 active | HeLa PEG-Prom luciferase reporter, overnight;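 active = inhibition of at least 50% at 20 µM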
KKLEB tox = cytotoxicity in KKLEB CF airway cells, primary screen, cytotoxicity control for CF NF-kB inhibitor project, cell-based, uHTS, fluorescence assay plates; KKLEB CF airway cells viability, ATPlite luminescence, overnight; stronger effect = lower value; cells stimulated with P. aeruginosa culture filtrate; 0.36% of 360,000 active; AID 602141, 2011; activity change (cytotoxicity), % at 5 µM;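 active = corrected activity change at or below -50% at 5 µM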
TRAIL sens C8 = viability loss with TRAIL in NB7+C8 cells, primary screen, TRAIL sensitizer project, cell-based, ATPlite luminescence | inhibition (viability loss, TRAIL sensitization), % at 10 µM | 1% of 360,000 active | AID 624354, 2012;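 active = compounds causing at least 50% loss of cell viability in the single-dose screen, relative to plate controls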
HIF-2a block = HIF-2a reporter inhibitors, primary screen, luminescence, 786-0 RCC cells. inhibition, % at 18.8 µM. AID 624352, 2012. 0.72% of 360,000 active. 786-0 RCC cells HIF-2a reporter, luciferase luminescence, overnight;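 active = inhibition of the luminescence signal of 40% or more relative to plate controls, in a single-dose primary screen at 18.75 µM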
CF NFkB conf = inhibitors of PAF-induced NF-kB signaling, retest, confirmation, cell-based, GFP fluorescence, single concentration | 64% of 1,300 active | AID 602472, 2012 | shares compounds with CF NFkB block | inhibition, % at 5 µM | KKLEB CF airway cells, overnight; in the data active = inhibition above about 40%;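 note: stimulus PAF is a Pseudomonas aeruginosa filtrate and not platelet activating factor; plate controls were DMSO wells with stimulus for no effect and unstimulated DMSO wells for full effect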
Mdm2-MdmX confirm = retested Mdm2-MdmX interaction blockers, confirmation, cell-based, luminescence, single concentration, set 2. shares compounds with HIF-2a block. SaOS-2 split-luciferase Mdm2/MdmX complementation. inhibition, % at 8 µM. 99% of 740 active. AID 504601, 2011;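 active = mean inhibition of the luminescence signal across two replicates at or above 26 percent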
Target sequence (O15151 whole entry, looked up): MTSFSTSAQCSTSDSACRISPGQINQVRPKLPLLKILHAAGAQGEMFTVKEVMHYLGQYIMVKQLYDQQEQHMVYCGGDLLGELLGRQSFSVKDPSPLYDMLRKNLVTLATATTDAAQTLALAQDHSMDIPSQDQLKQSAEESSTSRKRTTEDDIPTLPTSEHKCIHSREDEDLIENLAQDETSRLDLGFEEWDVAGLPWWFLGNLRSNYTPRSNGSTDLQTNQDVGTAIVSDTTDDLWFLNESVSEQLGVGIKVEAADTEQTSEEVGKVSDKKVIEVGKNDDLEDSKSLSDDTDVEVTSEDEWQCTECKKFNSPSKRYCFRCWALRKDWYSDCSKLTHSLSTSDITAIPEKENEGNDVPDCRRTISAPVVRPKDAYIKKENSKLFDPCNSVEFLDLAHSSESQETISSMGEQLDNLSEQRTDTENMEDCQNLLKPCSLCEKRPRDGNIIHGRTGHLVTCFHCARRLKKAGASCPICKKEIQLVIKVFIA
Target sequence (Q00987 whole entry, looked up): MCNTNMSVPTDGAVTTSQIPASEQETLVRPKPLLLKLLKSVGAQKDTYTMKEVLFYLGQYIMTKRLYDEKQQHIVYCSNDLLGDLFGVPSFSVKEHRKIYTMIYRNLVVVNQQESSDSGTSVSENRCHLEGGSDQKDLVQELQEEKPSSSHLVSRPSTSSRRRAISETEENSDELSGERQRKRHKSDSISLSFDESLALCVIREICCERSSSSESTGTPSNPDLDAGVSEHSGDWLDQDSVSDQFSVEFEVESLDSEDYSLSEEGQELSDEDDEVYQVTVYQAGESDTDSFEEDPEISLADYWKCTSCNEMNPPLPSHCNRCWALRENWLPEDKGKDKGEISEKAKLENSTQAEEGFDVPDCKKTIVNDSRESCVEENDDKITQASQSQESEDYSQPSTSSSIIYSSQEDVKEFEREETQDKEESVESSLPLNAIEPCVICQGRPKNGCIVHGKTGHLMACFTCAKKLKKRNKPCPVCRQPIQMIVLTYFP
HIF-2a inh conf = HIF-2a reporter inhibitor retest, confirmation, luminescence, 786-0 RCC cells | shares compounds with HIF-2a block | HIF-2a luciferase reporter luminescence, overnight | inhibition, % at 18.8 µM | 56% of 1,800 active;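 active = mean inhibition across four replicates of at least 40 percent at the single tested concentration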
HIF-1a counter = HIF-1a luciferase reporter signal reduction – MiaPaCa-2 cells, single concentration, counter-screen for HIF-2a inhibitor project, confirmation | shares compounds with HIF-2a block | MiaPaCa-2 HIF-1a luciferase reporter, desferoxamine, overnight | inhibition, % at 18.8 µM | 72% of 1,800 active;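 active = mean inhibition of the reporter signal across four replicates at the single tested dose of 50% or more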
* hit, by the source's call; x = not tested or not shown.

SMILES	PPC-1+TRAIL kill	CF NFkB block	Peg3 prom inh	KKLEB tox	TRAIL sens C8	HIF-2a block	CF NFkB conf	HIF-2a inh conf	HIF-1a counter	others
COc1ccc2[nH]c(=O)c3c(c2c1)OC(C)(C)C=C3	8	86*	37	-7	0	22	98*	x	x	Mdm2-MdmX confirm=98*
Cc1ccc(S(=O)(=O)N2[C@@H](c3cccc(Cl)c3)C(C(=O)OC(C)(C)C)=CC[C@H]2c2ccc(C(C)C)cc2)cc1	x	6	19	-22	9	10	x	x	x
Cc1ccnc(NC(=O)c2ccc([N+](=O)[O-])o2)c1	18	51*	-66	3	9	-138	20	x	x
CCN1CCN(S(=O)(=O)c2ccc(Cl)c(C(=O)NCc3nc4ccccc4[nH]3)c2)CC1	x	-6	14	-6	-13	1	x	x	x
O=C(C1CCC(=O)N(C2CC2)C1)N(CCO)Cc1ccccc1 (configuration not stated)	x	2	-11	7	-27	-12	x	x	x
O=C(CC1CC2CCC1C2)N1CCN(S(=O)(=O)c2ccc(F)cc2)CC1 (configuration not stated)	x	16	13	10	5	8	x	x	x
O=C(Nc1ccc(S(=O)(=O)N2CCCCCC2)cc1)c1[nH]ncc1[N+](=O)[O-]	x	70*	-21	-12	36	40*	-49	74*	88*
Cc1ccc(CN(CC(=O)NC2CCCC2)C(=O)c2csnn2)cc1	x	-7	2	3	6	5	x	x	x
O=C1C(Sc2ccccc2)=C[C@@]2(O)CC[C@@H](O)[C@]1(Sc1ccccc1)[C@H]2O	x	x	x	x	-22	3	x	x	x
O=C(CCNC(=O)c1ccco1)NC(Cc1c[nH]c2ccccc12)C(=O)O (configuration not stated)	x	9	-7	8	-10	19	x	x	x
CC(C)n1c(-c2ccc(N(C)C)cc2)nc2ccccc21	14	-2	-184	-2	42	-203	x	x	x
Cc1[nH]c2c(C)cccc2c(=O)c1Br	20	1	17	2	38	8	x	x	x
O=C(Nc1ccc(N2CCCC2)c(Cl)c1)c1ccc([N+](=O)[O-])o1	50	70*	110*	-46	88*	84*	-26	50*	107*
Cc1ccc(NC(=O)c2ncn(CC(=O)N[C@H](C)c3cccc4ccccc34)n2)cc1C	x	15	-95	-17	15	-235	x	x	x
CCC(=O)Nc1nc(C)c(-c2csc(Nc3cccc(C(=O)O)c3)n2)s1	25	4	-39	10	2	-14	x	x	x
Cc1ccc(S(=O)(=O)N(C)C)cc1NC(=O)c1cc(S(=O)(=O)N2CCCCC2)ccc1N1CCOCC1	x	13	5	-12	-3	6	x	x	x
C=C1CCN([C@@H](CC(C)C)C(=O)Nc2nc3ccc(Cl)cc3s2)S(=O)(=O)c2ccccc21	x	40	32	-9	14	8	x	x	x
Cc1ccc2[nH]cc(C(=O)CCl)c2c1	2	60*	108*	-19	6	16	86*	x	x	Mdm2-MdmX confirm=103*
CCc1ccc(OCC(=O)Nc2ccncc2)cc1	x	-16	-29	6	5	-52	x	x	x
O=C(NC1CCCc2ccccc21)c1cccc(F)c1 (configuration not stated)	x	6	3	-4	13	19	x	x	x
CC(C)CNC(=O)c1coc(=O)c(Br)c1	4	74*	74*	-12	9	70*	95*	-12	52*
CCc1ccc(Nc2n[n+](-c3ccccc3)c(-c3c(Cl)cccc3Cl)s2)cc1	x	52*	97*	-42	43	-57	88*	x	x	Mdm2-MdmX confirm=101*
Cc1cc(C(=O)Cn2ncc(Cl)c(Cl)c2=O)c(C)n1CC(F)(F)F	14	77*	100*	-22	-3	94*	-23	-15	103*
C[N+](C)(C)CCN1CCc2ccccc21	x	x	x	x	3	3	x	x	x
O=C(O)c1ccccc1NC(=O)c1ccccc1Nc1ccccc1	x	-9	4	-15	5	-62	x	x	x
SMILES	PPC-1+TRAIL kill	CF NFkB block	Peg3 prom inh	KKLEB tox	TRAIL sens C8	HIF-2a block	CF NFkB conf	HIF-2a inh conf	HIF-1a counter	others
COc1ccc(-c2csc3ncnc(Sc4nnnn4C)c23)cc1	x	58*	69*	-23	-9	62*	54*	62*	104*
Cc1cc(Sc2nnc(N)s2)c2ccccc2n1	4	89*	7	-27	-8	41*	-7	32	1
CN(c1ccccc1)c1ccc(/C=C/[N+](=O)[O-])cc1	5	65*	103*	-9	-4	92*	-23	85*	105*
CS(=O)(=O)c1ncc(Cl)c(C(=O)Nc2ccc(OC(F)F)cc2)n1	x	90*	102*	-37	72*	92*	88*	98*	100*	Mdm2-MdmX confirm=103*
C=C1C(=O)C23C(O)C1CCC2C12COC3(O)C(O)C1C(C)(C)CCC2O (configuration not stated)	x	82*	94*	-48	9	95*	70*	94*	105*
Cc1cccc(C)c1NS(=O)(=O)c1ccc(-c2cnc(C3CC3)o2)cc1	x	65*	19	-31	11	47*	73*	35	51*
FC(F)(F)c1nnc2c(Sc3ccc(Cl)cc3)nc3ccccc3n12	4	104*	67*	-17	49	41*	101*	10	46
c1ccc(-c2nnc(-c3ccccn3)c(-c3ccccn3)n2)nc1	21	-22	7	12	-2	13	x	x	x
COc1cc(/C=C/C(=O)c2ccc(O)cc2)ccc1OCC#N	7	65*	97*	-17	-29	51*	-5	-13	100*
C[C@@H]1CC=C[C@H]2[C@H]1C(=O)N(Cc1ccccc1)[C@H]2c1ccc2ccccc2c1Br	8	74*	33	-35	24	42*	54*	23	72*
